Source: PubChem BioAssay (several laboratories)
FID counter – displaces DNA intercalator in HCV helicase counter-screen. inhibition, % at 7.9 µM. DNA fluorescent intercalator displacement, fluorescence. 0.17% of 290,000 active. AID 1845; in the data active = inhibition above about 37%;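 note: 0% = vehicle and 100% = reference compound; higher means more ethidium bromide displaced from hairpin DNA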
MIN6 prolif – MIN6 beta-cell proliferation induction. MIN6 cells proliferation, ATPlite luminescence, 48 h; cells starved in 0.2% serum; 100% = growth in 10% serum. 0.29% of 330,000 active. AID 2380. proliferation, % at 10 µM;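 active = compounds whose signal lies at least 3.5 SD above the mean of all wells on their plate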;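 note: 0% = DMSO-treated cells in low-serum medium and 100% = 10% serum control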
UBC13 inh – inhibitors of human UBC13 polyubiquitin chain formation | TR-FRET | inhibition, % at 20 µM | AID 485273 | 0.47% of 330,000 active; in the data active = inhibition above about 45%, passing the limit was not always enough
PREPL inh – inhibitors of human prolyl oligopeptidase-like enzyme PREPL | Q4J6C6 | recombinant PREPL, fluorescence polarization activity-based probe | inhibition, % at 5.96 µM | 0.68% of 320,000 active;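 note: 0% = enzyme with DMSO and 100% = wells lacking enzyme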
Target sequence (Q4J6C6 whole entry, looked up): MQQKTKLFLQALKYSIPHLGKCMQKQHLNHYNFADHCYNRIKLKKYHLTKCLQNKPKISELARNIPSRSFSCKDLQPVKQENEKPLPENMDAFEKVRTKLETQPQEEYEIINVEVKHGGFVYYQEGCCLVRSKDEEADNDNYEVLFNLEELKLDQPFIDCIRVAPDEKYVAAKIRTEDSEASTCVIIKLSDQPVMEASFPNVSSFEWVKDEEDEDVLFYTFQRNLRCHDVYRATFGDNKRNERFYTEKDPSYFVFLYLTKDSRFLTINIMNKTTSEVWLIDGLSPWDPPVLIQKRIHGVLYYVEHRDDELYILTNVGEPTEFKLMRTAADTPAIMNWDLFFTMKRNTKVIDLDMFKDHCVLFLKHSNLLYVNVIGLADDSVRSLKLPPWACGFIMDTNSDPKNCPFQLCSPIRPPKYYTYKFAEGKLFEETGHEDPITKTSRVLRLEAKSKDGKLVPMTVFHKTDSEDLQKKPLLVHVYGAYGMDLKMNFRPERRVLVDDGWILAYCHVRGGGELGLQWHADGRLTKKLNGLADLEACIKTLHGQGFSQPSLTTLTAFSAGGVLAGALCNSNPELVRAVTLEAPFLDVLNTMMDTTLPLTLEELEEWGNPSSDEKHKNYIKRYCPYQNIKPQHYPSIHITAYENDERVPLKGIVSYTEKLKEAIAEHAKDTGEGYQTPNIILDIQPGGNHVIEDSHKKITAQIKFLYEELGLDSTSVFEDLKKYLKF
RAD54 branch – RAD54 (human) branch migration inhibition | Q92698 | RAD54 Holliday junction branch migration, FAM/BHQ fluorescence | inhibition, % at 10.4 µM | 0.14% of 360,000 active;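 active = mean normalized replicate activity at least 40 and at least half of replicates scoring 40 or more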;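 note: 0% = median of neutral control wells and 100% = median of positive control wells; inhibitors cause a drop in the FAM fluorescence signal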
RAD52 anneal inh – RAD52 (human) annealing inhibition. recombinant RAD52 DNA annealing, FRET fluorescence. inhibition, % at 18.7 µM. 0.46% of 360,000 active;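 active = every replicate showing at least 50% inhibition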
PREPL inh cf – confirmation of human PREPL enzyme inhibitors; shares compounds with PREPL inh; recombinant PREPL, fluorescence polarization activity probe; inhibition, % at 5.96 µM; 67% of 2,000 active;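 note: 0% = protein with DMSO and 100% = wells lacking protein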
The depositor's hits bear a star; i = inactive; nt = no result shown. An excerpt weighted towards active compounds, which were near 1.3% of everything screened. Cut-off read from the data, not from the text of the source, unless noted: active = inhibition above about 43%; inactive = the rest.

SMILES	FID counter	MIN6 prolif	UBC13 inh	PREPL inh	RAD54 branch	RAD52 anneal inh	PREPL inh cf
CC(C)(C)[C@H]1COC(=O)[C@@H](Cc2ccc(F)cc2)CC/C=C/C[C@@H](CC(=O)N[C@H](CO)Cc2ccccc2)C(=O)N1	nt	-4.6	18.1	47.2*	-8.8	-6.1	41.1
CN1CCN(c2ccc(NC(=O)c3ccc(Oc4ccccc4)cc3)cc2)CC1	20.2	0.0	21.4	19.0	-7.9	12.8	nt
CCN(CCNC(=O)C1CCCN(c2ncnc3c2nc2n3CCCCC2)C1)Cc1ccccc1 (stereo not given)	20.0	-0.3	25.4	11.0	1.4	-14.2	nt
COCCN1C=C2C(=O)C(C)(OC(=O)CCC(=O)OC)C(=O)C(Br)=C2C=C1c1ccc(OC)cc1 (stereo not given)	nt	-6.6	-88.5	64.0*	-9.6	nt	36.0
CCOc1cc(/C=C2\C(=O)N(c3ccc(C(N)=O)cc3)N=C2C)ccc1OC(=O)c1cccs1	-5.5	-6.5	-51.2	57.5*	-17.5	nt	90.9*
Cc1ccc(NC(=O)COc2cccc(/C=C3\SC(=S)N(CCC(=O)O)C3=O)c2)cc1Cl	-22.1	-2.2	-21.6	52.4*	nt	-24.5	27.9
Cc1ccc(S(=O)(=O)N[C@@H]2CC[C@H](CCn3cc(C4CCCCC4)nn3)O[C@H]2CO)cc1	nt	nt	nt	nt	4.6	-4.3	nt
O=C1C(NS(=O)(=O)c2cccs2)=C(N2CCN(c3cccc(Cl)c3)CC2)C(=O)c2ccccc21	-0.2	-4.9	-67.9	58.0*	2.0	nt	55.9*
CCOC(=O)c1c(NC(=O)CSc2nc3ccccc3[nH]2)sc2c1CC(C)(C)NC2(C)C	nt	-7.1	15.4	-6.2	3.8	15.8	nt
N#CC1=C(N)N(c2ccccc2)C(c2ccccc2)C1(C#N)C#N (stereo not given)	-5.2	-2.1	16.0	45.8*	nt	nt	19.3
COC(=O)c1ccc(Sc2ccc(C)cc2)c(N)c1	-14.2	-1.2	29.5	13.8	-1.8	-7.2	nt
O=C(Nc1cc(Cl)ccc1N1CCCC1)C1=COCCO1	nt	2.2	25.1	44.8*	-8.1	-14.0	32.2
CC1=NN(c2ccc(C(=O)O)cc2)C(=O)/C1=C\c1ccc(OC(=O)c2cccs2)cc1	-0.8	-3.9	-55.3	45.3*	nt	4.2	61.5*
COc1ccc2nc(N=Nc3ccc(N(C)C)cc3)sc2c1	5.4	nt	nt	nt	-0.2	nt	nt
O=C1C(NS(=O)(=O)c2ccccc2)=C(N2CCN(c3ccc(F)cc3)CC2)C(=O)c2ccccc21	-6.5	-4.7	-55.9	58.8*	-4.9	-5.2	61.0*
COCCNc1nc(Oc2ccc(Cl)c(Cl)c2)c2sccc2n1	nt	nt	nt	nt	3.6	-2.9	nt
O=C(C[n+]1ccc(C(=O)N/N=C/c2ccc(O)cc2)cc1)c1ccccc1	2.0	-1.5	-13.4	37.7	-0.5	nt	nt
C=CCN1C=C2C(=O)C(C)(OC(=O)CCC(=O)OC)C(=O)C(Br)=C2C=C1c1ccc(OC)cc1 (stereo not given)	nt	-2.1	-96.2	73.6*	-8.4	nt	57.8*
N#C/C(=C\c1ccc(N2CCOCC2)c([N+](=O)[O-])c1)c1nc2ccccc2[nH]1	3.1	-0.8	-61.7	45.0*	nt	-11.9	39.7
N#CC1=C(N)C(C#N)(C#N)C(c2cccnc2)C2CC(c3ccccc3)CC=C12 (stereo not given)	-16.8	-0.6	-4.7	44.1*	-17.4	nt	31.6
C#CCOCCOCCOCCNc1nc(N2CCN(C(=O)[C@H]([C@@H](C)CC)n3cc([C@@H](N)Cc4ccc(O)cc4)nn3)CC2)nc(N2CCN(C(=O)[C@H](Cc3cc4ccccc4[nH]3)n3cc([C@@H](N)C(C)CC)nn3)CC2)n1 (stereo not given in full)	34.4	-3.7	77.8*	53.4*	nt	nt	48.1*
c1ccc(-c2cc3c(N4CCCC4)ncnc3s2)cc1	-7.7	1.2	15.1	9.9	nt	-10.8	nt
COc1ccccc1NC(=O)N1C[C@@H](O)COC[C@H]2O[C@H](CC(=O)NCCc3ccncc3)CC[C@@H]21	nt	nt	nt	nt	2.8	-16.9	nt
COc1cccc(OCCn2cc(/C=N/NC(=O)c3ccncc3)c3ccccc32)c1	-23.4	0.0	1.5	50.2*	nt	nt	33.4
Cc1ccc(S(=O)(=O)N(C)C[C@@H]2OCCCC[C@@H](C)Oc3ccc(NC(=O)CCC(F)(F)F)cc3C(=O)N([C@@H](C)CO)C[C@H]2C)cc1	nt	nt	nt	nt	4.2	-15.2	nt
SMILES	FID counter	MIN6 prolif	UBC13 inh	PREPL inh	RAD54 branch	RAD52 anneal inh	PREPL inh cf
COc1ccc(C(=O)Nc2ccc3c(c2)OC[C@@H](C)NC[C@H](C)[C@H](OC)CN(C)C3=O)cc1	nt	nt	nt	nt	2.0	-4.7	nt
O=C(C[C@H]1CC[C@@H]2[C@H](COC[C@@H](O)CN2Cc2ccc(Oc3ccccc3)cc2)O1)N1CCCCC1	nt	nt	nt	nt	2.3	26.5	nt
CCc1ccc(OCC(O)CN2CCN(c3ccccc3)CC2)cc1 (stereo not given)	0.7	-2.5	1.7	-1.9	-0.6	-3.1	nt
COc1ccccc1-[n+]1c(C)cc(/C=C2\Sc3ccccc3N2C)cc1C	-1.5	-6.2	-57.9	64.5*	-410.7	-215.8	70.6*
Cc1noc(C)c1NC(=O)N(C)C[C@H]1Oc2ccc(NS(=O)(=O)c3cccs3)cc2CC(=O)N([C@H](C)CO)C[C@@H]1C	nt	nt	nt	nt	6.6	nt	nt
CCN(CC)c1ncnc2scc(C3COc4ccccc4O3)c12 (stereo not given)	-12.2	-1.3	-0.5	19.5	-5.1	nt	nt
COc1cccc(N2CCN(Cc3nc4ccccc4c(=O)[nH]3)CC2)c1	-10.5	-2.2	7.0	48.5*	-2.1	nt	39.4
Cc1cccc(S(=O)(=O)N2C[C@@H]3N[C@H](C2)C3c2ccc(-c3ccncc3)cc2)c1 (stereo not given in full)	nt	nt	nt	nt	nt	12.1	nt
O=C(C[n+]1cc(-c2ccccc2)n2c1CCCCC2)c1ccc(Br)cc1	41.9*	-6.5	15.9	54.1*	nt	2.6	25.8
O=C(Cn1cc[n+](CC(=O)c2ccc(Cl)cc2Cl)c1)c1ccc(Cl)cc1Cl	15.2	-2.8	35.0	46.2*	-5.3	19.0	9.4
O=C1c2ccccc2C(=O)c2c1ccc(C(=O)N1CCCCC1)c2NCCO	2.9	1.1	-457.5	11.1	13.8	nt	nt
O=C(C1CCCC1)N1CC2(C1)[C@@H](c1ccccc1)[C@H](CO)N2C(=O)c1cccnc1	nt	nt	nt	nt	nt	-0.9	nt
C[C@@H]1CCCCO[C@@H](CN(C)C(=O)Nc2ccc(F)cc2)[C@H](C)CN([C@H](C)CO)C(=O)c2cc(NC(=O)c3ccncc3)ccc2O1	nt	nt	nt	nt	-4.2	0.1	nt
O=C1Cc2cc(S(=O)(=O)N3CCCCC3)ccc2N1	-6.9	-1.3	0.5	2.0	-3.4	-11.0	nt
COC(=O)CCC(=O)OC1(C)C(=O)C2=CN(C3CCCC3)C(c3ccc(OC)cc3)=CC2=C(Br)C1=O (stereo not given)	nt	-8.8	-92.3	54.4*	0.4	-21.6	40.8
CCCNC(=O)Nc1ccc2c(c1)OC[C@@H](C)N(C(=O)C1CCCCC1)C[C@@H](C)[C@@H](OC)CN(C)C2=O	nt	nt	nt	nt	-14.9	-0.2	nt
Cc1ccc(C2(C)NC(=O)N(CC(=O)NCCC3=CCCCC3)C2=O)cc1 (stereo not given)	-21.3	0.0	1.4	0.7	1.1	nt	nt
